Assay outcomes from PubChem BioAssay.
Wnt bcat act – Wnt/beta-catenin pathway activation; 300,000 tested, 1.2% active; activation, % at 9.35 µM; Wnt/beta-catenin reporter cell assay, activator, plate reader; in the data active means activation above about 30%, passing the limit was not always enough; inconclusive means no clear call, values can overlap the other calls;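 further: 0% = neutral control wells and 100% = positive control wells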
F508del corr – CFTR F508del correction in bronchial cells | CFBE cells, YFP halide quenching; stimulated with forskolin plus potentiator P3; % fluorescence drop versus neutral controls | activity (quench increase), % at 7.58 µM | 350,000 tested, 0.36% active;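 active means mean added fluorescence quench of at least 8% versus neutral control, with both replicates also reaching 8%; inconclusive means only one of the mean or replicate conditions met; inactive means mean below 8% and not both replicates reaching 8%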;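 further: cells transiently co-express mutant CFTR-F508del with the halide-sensitive YFP; corrector assay measuring rescue of mutant channel to the surface after 24 h compound exposure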
INS-1E GSIS act – primary screen for activators of insulin secretion dependent on glucose, INS-1E cells, GLuc reporter luminescence. INS-1E GLuc reporter insulin secretion, 2-3 h. activation, % at 16.6 µM. 370,000 tested, 0.61% active. AID 743287;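 active means lowest replicate activation of at least 40%, so every replicate reaches that level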;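 further: 0% = median of neutral control wells and 100% = median of IBMX positive control wells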
MITF TRPM1 HTS – increases MITF-driven TRPM1 promoter luciferase signal; AID 588334; activation, % at 12.5 µM; SK-MEL-5 TRPM1-promoter luciferase, 24 h; % of positive control, neutral wells = 0; 300,000 tested, 0.75% active;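 active means mean activation of at least 80% with every replicate also reaching 80%; inconclusive means mean reaches 80% but some replicate falls short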;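 further: 0% = neutral control wells and 100% = parthenolide positive control wells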
Env fusion inh – blocks HIV Env-driven cell-cell fusion; inhibition, % at 12.3 µM; HeLa-JRFL Env/CEM21 cell fusion, luciferase; 360,000 tested, 1.1% active;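 active means mean replicate inhibition score of at least 50 and every replicate individually at or above 50; inconclusive means only one of the two criteria met; inactive means mean below 50 and not all replicates reaching 50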;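 further: 0% = plate neutral controls and 100% = maraviroc near 300 nM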
Active calls of the source: *; i = inactive; ? = inconclusive; · = not tested or not shown; [ ] = remark or other dose. Rows were chosen to be rich in hits. Some 2.7% of all compounds tested hit in one or more screens of this group.

SMILES	Wnt bcat act	F508del corr	INS-1E GSIS act	MITF TRPM1 HTS	Env fusion inh
COc1ccc(-c2nc(Cc3ccc(Cl)cc3)no2)cc1OC	·	·	·	1	·
CCOC(=O)C1=C(C(=O)OCC)C2N(Cc3ccc(Br)cc3)c3ccccc3[C@@]23C[C@@H](C(=O)OC)N(S(=O)(=O)c2cccs2)C3=N1 (stereo not given in full)	0	-3	·	·	59*
CCC(C)NC(=O)c1cc2cc3ccc(OC)cc3nc2s1 (stereo not given)	45*	·	·	32	-411
CC(C)(C)OC(=O)N1CCCN(C(=O)c2ccc(Cl)cc2)CC1	5	0	192*	3	19
COC(=O)c1cccc(CC2(C)C(=O)Nc3cc(-c4ccccc4Cl)ccc32)c1 (stereo not given)	0	1	6	·	90*
CN(CC(=O)Nc1cccc(F)c1)C(=O)CCNC(=O)c1ccco1	49*	5	8	0	-8
COc1ccccc1C1=NOC(CN2C(=O)c3ccccc3S2(=O)=O)C1 (stereo not given)	37*	2	24	104*	-59
CN(C)/C=C1\C=C2C(=O)c3ccccc3N2C1=O	2	32*	10	·	-1
Cc1noc(C)c1S(=O)(=O)N(C)C[C@@H]1Oc2ccc(NC(=O)Nc3ccc(C(F)(F)F)cc3)cc2CC(=O)N([C@H](C)CO)C[C@@H]1C	·	-1	2	·	60*[16.7 µM]
Cc1noc(C)c1NC(=O)Nc1ccc2c(c1)CC(=O)N([C@@H](C)CO)C[C@H](C)[C@@H](CN(C)S(C)(=O)=O)O2	·	-1	2	·	9[16.7 µM]
CC(C)NC(=O)N1[C@H](CO)[C@@H](c2ccccc2)[C@H]1CNC(=O)CN(C)C	·	-1	12	·	·
CCSc1ccc(NC(=O)c2cccnc2)cc1	37*	·	·	·	-24
Cc1cc(=O)[nH]c2c1c(C)nn2C1CCCCC1	-1	-2	3	-8	·
O=C(NC1CCN(Cc2ccccc2)CC1)c1cc(S(=O)(=O)N2CCOCC2)ccc1Cl	1	15*	-3	1	3
C[C@H](CO)N1C[C@H](C)[C@H](CN(C)C(=O)Cc2ccccn2)Oc2cc(C#Cc3ccccc3)ccc2S1(=O)=O	·	3	-12	·	5[16.7 µM]
Cc1cnc(NC(=O)c2ccc3c(c2)OCCO3)s1	-23	9.0*	2	-81	52
Cc1ccc(NC(=O)CN(C)CC(=O)NC2CCCc3ccccc32)cc1 (stereo not given)	40*	1	-40	3	20
CC(=O)Nc1ccc(/C=N/NC(=O)CC2CCCCC2)cc1	-1	-1	-2	·	0
COc1cccc(NC(=O)N(C)C[C@H]2Oc3cc(C#CC4(O)CCCC4)ccc3S(=O)(=O)N([C@@H](C)CO)C[C@H]2C)c1	·	3	-18	·	·
COc1ccc(NC(=O)C2CCN(S(=O)(=O)c3ccc4c(c3)CC(C)N4C(C)=O)CC2)cc1OC (stereo not given)	-1	1	26	-6	2
CCOc1ccc(CN2C(=O)c3ccccc3C2=O)cc1C(=O)Nc1nnc(SCC)s1	-2	3	44*	-3	-1
CN(C)c1ccc(/C=C/c2nc3ccccc3c(=O)[nH]2)cc1	16	2	9	-50	17
COc1ccc2c(c1OC)C(=O)N1c3ccccc3SC21 (stereo not given)	·	·	115*	42	·
COCC#Cc1ccc2c(c1)O[C@@H](CN(C)C(=O)CN(C)C)[C@@H](C)CN([C@@H](C)CO)S2(=O)=O	·	-1	3	·	10[16.7 µM]
O=C(COc1ccc(Cl)cc1Cl)Nc1cccnc1	?	2	-5	94*	-98
SMILES	Wnt bcat act	F508del corr	INS-1E GSIS act	MITF TRPM1 HTS	Env fusion inh
Cc1sc(NC(=O)c2ccco2)c(CN2CCN(c3ccccc3)CC2)c1C	-5	·	·	-1	63*
CC(C)c1ccc(NC(=O)c2cccnc2)cc1	·	·	18	91*	·
O=C(C[C@@H]1C[C@H]2c3cc(NC(=O)C4CCC4)ccc3O[C@H]2[C@@H](CO)O1)NC1CCCCC1	·	-2	-14	·	10[16.7 µM]
C[C@@H]1CN([C@@H](C)CO)S(=O)(=O)c2ccc(-c3cccnc3)cc2O[C@@H]1CN(C)C(=O)CC1CC1	·	5	25	·	-15[16.7 µM]
C[C@@H]1CN([C@H](C)CO)C(=O)c2cc(-c3cccc(F)c3)cnc2O[C@@H]1CN(C)C(=O)C1CCC1	·	-1	12	·	1[16.7 µM]
CC1(C)CC(=O)c2cnc(N3CCc4ccccc43)nc2C1	39*	0	20	·	-88
Cc1cc(C(=O)CN2C(=O)c3ccccc3S2(=O)=O)c(C)n1CC1CCCO1 (stereo not given)	·	·	16	·	115*
Cc1cccc2c1OCC/C2=N\NC(=O)COc1ccccc1Cl	·	·	2	95*	-150
O=C(N/N=C/c1sc(N2CCOCC2)nc1-c1ccccc1)c1cccc(S(=O)(=O)N2CCOCC2)c1	1	-1	9	-63	88*
O=[N+]([O-])c1ccc(N/N=C/c2sc(N3CCOCC3)nc2-c2ccccc2)c(S(=O)(=O)Nc2ccc(Cl)cc2)c1	3	-2	3	-71	17
Nc1ccccc1-c1nnc(-c2ccc(-c3ccccc3)cc2)o1	·	·	·	91*	-317
Cc1ccc(Sc2ncccc2O)cc1	69*	-2	-2	20	-1
CC1CCC(NC(=O)C2COc3ccccc3O2)CC1 (stereo not given)	14	-2	57*	59	-8
O=[N+]([O-])c1cccc(/C=C/c2nc[nH]c2[N+](=O)[O-])c1	8	-2	40*	1	-25
O=C(/C=C/c1ccco1)Nc1nc(-c2ccccn2)cs1	-2	-3	-31	6	-2
COc1ccc(Nc2nc(-c3sc(C)nc3C)cs2)cc1	2	9.1*	-2	·	?
COc1cc2cnc(-c3cccnc3)cc2cc1OC	2	1	62*	33	-39
COC(=O)C[C@H]1C=C[C@@H](NS(=O)(=O)c2ccc(OC)cc2)[C@@H](CO)O1	·	1	4	·	-20[16.7 µM]
O=C(C[C@H]1CC[C@@H]2[C@H](COC[C@H](O)CN2Cc2cc(F)ccc2F)O1)NCc1ccc(Cl)cc1	·	0	-16	·	-1[16.7 µM]
COc1cc(CNc2ccc(O)cc2)cc(Br)c1OCc1ccccc1F	·	·	·	-11	·
CC(C)c1cc(C(=O)NCc2ccco2)no1	11	-1	·	51	-3
CCCNC(=O)N1[C@H](CO)[C@H](c2ccc(C3=CCCC3)cc2)[C@@H]1CNC(C)=O	·	-5	3	·	·
Cc1cc(C(=O)OCC(=O)c2ccc(Br)s2)no1	0	-1	-6	-7	·
COc1ccc(NC(=O)CCOc2ccccc2)cc1	·	·	3	112*	·
CC(=O)c1sc(NC(=O)C2COc3ccccc3O2)nc1C (stereo not given)	36*	1	·	·	21
COc1ccc(C(=O)CCNc2cccc(Cl)c2)cc1	69*	·	-3	74	-24
CCCC(=O)N(Cc1cc(=O)[nH]c2ccccc12)c1ccc(C)cc1C	-4	1	-3	-6	0
O=C(O)c1cccc(CN2C(=O)SC(Nc3cccc4ccccc34)C2=O)c1 (stereo not given)	40*	2	-16	-9	-1
